The target of test [1] is Estrogen receptor (Homo sapiens) (UniProt P03372). Kind of test: CCTE_Deisenroth_AIME_384WELL_LUC_Active: CCTE's 384-well Estrogen Receptor Transactivation Assay with AIME metabolic competence (ERTA luciferase; metabolism positive), Deisenroth Lab (AID 2284030; active = hit-call score of the fitted dose curve at least 0.9, where 1 is the maximum). In outline:
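Chemicals (10-point, 0.002-200 uM) were first incubated 2 hours with alginate-immobilized induced male Sprague Dawley rat liver S9. The conditioned medium was then applied to VM7Luc4E2 cells for 24 hours, with ER luciferase induction read by luminescence relative to 17beta-estradiol.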

A short description of test [2]: CCTE_Deisenroth_AIME_384WELL_CTox_Active: Cytotoxicity Assessment (CTOX) in CCTE's 384-well Estrogen Receptor Transactivation Assay with AIME metabolic competence (metabolism positive), Deisenroth Lab (AID 2284037; active = hit-call score of the fitted dose curve at least 0.9, where 1 is the maximum;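 also: chemicals first conditioned 2 h by alginate-bound induced rat liver S9 before cells; activity means signal loss indicating cell death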). In outline: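 VM7Luc4E2 breast cells received medium pre-incubated 2 h with chemical over alginate microspheres holding induced male Sprague Dawley rat liver S9; viability read 24 h later by protease-substrate fluorescence. Loss of signal, bidirectional fit, 0.002–200 uM.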

Test [3] concerns the target Estrogen receptor (Homo sapiens) (UniProt P03372). Kind of test: CCTE_Deisenroth_AIME_96WELL_LUC_Active: CCTE's 96-well Estrogen Receptor Transactivation Assay with AIME metabolic competence (ERTA luciferase; metabolism positive), Deisenroth Lab (AID 2284023; active = hit-call score of the fitted dose curve at least 0.9, where 1 is the maximum). In outline:
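Metabolism-positive mode: induced rat hepatic S9 in alginate microspheres conditions test solutions (0.002 - 200 uM, 10 points) for 2 hours. VM7Luc4E2 ER luciferase reporter cells then exposed 24 h; positive-direction fit against 17beta-estradiol, n=4 typical.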

Test [4] shares this target. Description: CCTE_Deisenroth_AIME_96WELL_LUC_Inactive: CCTE's 96-well Estrogen Receptor Transactivation Assay without AIME metabolic competence (ERTA luciferase; metabolism negative), Deisenroth Lab (AID 2284025; active = hit-call score of the fitted dose curve at least 0.9, where 1 is the maximum). In outline:
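Metabolism-negative arm: chemicals (0.002–200 uM, 10 points) incubated 2 h with alginate-water microspheres, then medium moved onto VM7Luc4E2 cells for 24 h luciferase read-out. Positive direction vs 17beta-estradiol; n≥4 experiments.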

Test [5] is described as follows: CCTE_Deisenroth_AIME_96WELL_CTox_Active: Cytotoxicity Assessment (CTOX) in CCTE's 96-well Estrogen Receptor Transactivation Assay with AIME metabolic competence (metabolism positive), Deisenroth Lab (AID 2284028; active = hit-call score of the fitted dose curve at least 0.9, where 1 is the maximum). The method, boiled down:
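Cytotoxicity in VM7Luc4E2 breast cells after 24 h exposure to medium from a 2 h metabolic pre-incubation with induced rat hepatic S9 in alginate microspheres; fluorescent live-cell protease readout, 10-point series 0.002–200 uM, n=4.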

Test [6] can be described thus: CCTE_Deisenroth_AIME_96WELL_CTox_Inactive: Cytotoxicity Assessment (CTOX) in CCTE's 96-well Estrogen Receptor Transactivation Assay without AIME metabolic competence (metabolism negative), Deisenroth Lab (AID 2284029; active = hit-call score of the fitted dose curve at least 0.9, where 1 is the maximum). In outline: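 Metabolism-negative mode: alginate-water lids without rat S9, 2 h pre-incubation of 10-point series (0.002 - 200 uM). Conditioned medium on VM7Luc4E2 cells 24 h; loss of fluorescent live-cell protease signal marks cytotoxicity.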

A short description of test [7]: CCTE_Shafer_MEA_acute_burst_number: CCTE's Neural Acute Assay for Single-Electrode Bursts, Shafer Lab (AID 2284013). The method, boiled down:
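Burst totals were derived with adaptive spike detection (8x rms threshold) on filtered signals from rat cortical cultures; change relative to pre-treatment baseline after 40-min compound exposure (0.03-40 uM) was fitted in the negative direction against DMSO.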

Test [8] is described as follows: CCTE_Shafer_MEA_acute_burst_duration_mean: CCTE's Neural Acute Assay for Mean Burst Duration, Shafer Lab (AID 2284014).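 Also: hits are decreases in mean burst duration relative to DMSO controls.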 The method, boiled down: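 Acute exposure of mature rat cortical networks (DIV 13 or 15) grown on microelectrode arrays to 0.03-40 uM compound. Mean burst duration compared with the 40-min pre-dose baseline over a 40-min post-dose recording at 37 C.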

Test [9] can be described thus: CCTE_Shafer_MEA_acute_per_burst_spike_number_mean: CCTE's Neural Acute Assay for Average Number of Spikes Per Burst, Shafer Lab (AID 2284015).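 Also: hits are decreases in mean spikes per burst versus baseline.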 The method, boiled down: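 Percent change in mean spikes per single-electrode burst is compared between a 40 min baseline and a 40 min recording with compound (0.03-40 uM). Cultures were rat cortical neurons on MEA plates at DIV 13 or 15, recorded at 37 C, with DMSO as the negative control.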

The nature of test [10]: CCTE_Shafer_MEA_acute_interburst_interval_mean: CCTE's Neural Acute Assay for Mean Interburst Interval, Shafer Lab (AID 2284016).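 Also: percent change of mean interburst interval versus each well's own pre-dose baseline; curves fitted for decrease in interburst interval relative to DMSO.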 The method, boiled down: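 Percent change in mean single-electrode interburst interval was calculated per well from 40 min recordings before and after compound (0.03-40 uM). Recordings were made at 37 C on rat cortical cultures at DIV 13 or 15, with spikes detected at 8x rms threshold.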

Test [11] is described as follows: CCTE_Shafer_MEA_acute_burst_percentage_std: CCTE's Neural Acute Assay for Standard Deviation of Burst Percentage, Shafer Lab (AID 2284018).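 Also: fitted in the negative direction so actives lower burst percentage SD.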 In outline: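 Primary rat cortical neurons on 16-electrode MEA wells were recorded 40 min at baseline (DIV 13 or 15), then 40 min after compound (0.03-40 uM), at 37 C. Well value is SD across electrodes of spikes-in-bursts/total spikes; endpoint is percent change, DMSO-referenced.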

Test [12] can be described thus: CCTE_Shafer_MEA_acute_per_network_burst_spike_number_mean: CCTE's Neural Acute Assay for Average Number of Spikes in a Network Burst, Shafer Lab (AID 2284019). The method, boiled down: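 Acute exposure of rat primary cortical networks (DIV 13/15) on MEAs; adaptive spike detection at 8x rms noise, 37 C. Percent change in spikes per network burst after 40 min with compound (0.03-40 uM), negative direction vs DMSO.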

A short description of test [13]: CCTE_Shafer_MEA_acute_per_network_burst_spike_number_std: CCTE's Neural Acute Assay for Standard Deviation of Number of Spikes in a Network Burst, Shafer Lab (AID 2284020).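 Also: fitted for decrease in spike-number SD versus DMSO so actives lower it.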 In outline:
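Acute MEA exposure, rat cortical neurons, 0.03-40 uM. Per-well % change versus own baseline; DMSO as negative control.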

A short description of test [14]: CCTE_Shafer_MEA_acute_per_network_burst_electrodes_number_mean: CCTE's Neural Acute Assay for Mean Number of Electrodes in a Network Burst, Shafer Lab (AID 2284021).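 Also: curves fitted for decreases only so hits reduce electrodes per burst.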 The method, boiled down:
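Rat primary cortical neurons on 48-well MEAs, DIV 13 or 15, were treated at 0.03-40 uM. Spikes were detected at 8x rms noise and recorded at 37 C. The mean electrodes per network burst in a 40 min exposure recording was expressed as percent change from a 40 min baseline.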

Test [15] can be described thus: CCTE_Shafer_MEA_acute_network_burst_percentage: CCTE's Neural Acute Assay for Percentage of Network Bursts, Shafer Lab (AID 2284022).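 Also: curves fitted for loss so actives lower network burst percentage.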 In outline: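 Rat primary cortical neuron networks on 48-well MEA plates, DIV 13 or 15, treated acutely with compound (0.03-40 uM, at least three wells). Percent of spikes within network bursts compared between 40-min recordings before and during exposure at 37 C, expressed as percent change.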

Test [16] is described as follows: CCTE_Shafer_MEA_acute_cross_correlation_HWHM: CCTE's Neural Acute Assay for Cross Correlation at Half Width at Half Maximum, Shafer Lab (AID 2284026).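 Also: spontaneous network firing of rat primary cortical neurons on multiwell microelectrode arrays; percent change per well from pre-dose baseline in spike cross-correlogram half width; hits are a decrease in cross-correlogram half width relative to DMSO.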 The method, boiled down:
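Rat primary cortical neurons on 48-well MEA plates; 40-min baseline and 40-min post-exposure recordings at 37 C on DIV 13 or 15, compounds 0.03-40 uM. Spikes detected at 8x rms noise; percent change in cross-correlogram HWHM per well vs baseline.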

The nature of test [17]: CCTE_Harrill_HTTr_Viability_MCF7: CCTE's 6-hour Cell Viability Assessment for the High-Throughput Transcriptomics (HTTr) Platform, in MCF-7 cells cultured in DMEM + 10% fetal bovine serum, Harrill Lab (AID 2284010). The method, boiled down:
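Read-out is propidium iodide gain of signal by high-content imaging, reflecting membrane integrity loss. Measurements are taken 6 h after dosing, eight concentrations per chemical, with DMSO serving as baseline for bidirectional curve fitting.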

The nature of test [18]: CCTE_Harrill_HTTr_Apoptosis_MCF7: CCTE's 6-hour Apoptosis Assessment for the High-Throughput Transcriptomics (HTTr) Platform, in MCF-7 cells cultured in DMEM + 10% fetal bovine serum, Harrill Lab (AID 2284011). The method, boiled down:
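MCF-7 cells in DMEM + 10% FBS exposed 6 h to chemicals over an eight-point dilution series. Caspase-3/7 activation imaged by high-content CellEvent Green staining; fitted bidirectionally versus DMSO.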

Test [19] is described as follows: CCTE_Shafer_MEA_dev_per_burst_spike_percent: CCTE's Neural Network Formation Assay for Percent of Spikes in a Burst, Shafer Lab (AID 2284032). In outline:
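Value is trapezoidal AUC over recordings on days 5, 7, 9 and 12 of the well-mean fraction of spikes falling in single-electrode bursts; rat cortical cultures exposed continuously from plating, treatment renewed DIV 5 and 9, fitted downward against DMSO.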

The structures appear in SMILES notation. Records with an inconclusive call do not appear. Activity calls are given as the source filed them. The calls were made as follows, unless noted: active = hit-call score of the fitted dose curve at least 0.9, where 1 is the maximum; inactive = score below 0.9.

Sequence of Estrogen receptor (Homo sapiens) (P03372 whole entry, looked up): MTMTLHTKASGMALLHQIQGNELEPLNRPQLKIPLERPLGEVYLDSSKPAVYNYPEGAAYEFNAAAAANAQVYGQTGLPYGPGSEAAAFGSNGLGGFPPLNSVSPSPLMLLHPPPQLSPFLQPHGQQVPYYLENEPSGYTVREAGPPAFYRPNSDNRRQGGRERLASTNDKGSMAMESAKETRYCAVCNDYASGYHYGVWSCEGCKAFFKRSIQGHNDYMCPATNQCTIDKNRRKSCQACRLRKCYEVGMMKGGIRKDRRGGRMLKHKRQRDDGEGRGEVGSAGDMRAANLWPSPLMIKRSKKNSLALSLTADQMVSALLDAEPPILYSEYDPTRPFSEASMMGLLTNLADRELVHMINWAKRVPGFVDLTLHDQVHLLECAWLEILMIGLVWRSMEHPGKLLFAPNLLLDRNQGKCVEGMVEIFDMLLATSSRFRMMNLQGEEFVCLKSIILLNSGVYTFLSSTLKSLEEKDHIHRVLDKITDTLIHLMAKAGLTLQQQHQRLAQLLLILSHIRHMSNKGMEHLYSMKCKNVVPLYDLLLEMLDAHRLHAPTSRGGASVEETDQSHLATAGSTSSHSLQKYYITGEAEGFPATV

As to `CC=C1CC2C=CC1C2` (stereo unspecified), the result in test [1] and in test [2] was inactive.
By AC50 is commonly meant the concentration at which the activity in the assay is half-maximal. As for `CC(C)(C)c1ccc(OC(=O)c2ccccc2O)cc1`, the AC50 in [3] was 17.8 µM (active); in test [4] it was 23.7 µM (active). The result in [5] and in [6] was inactive.
For the compound `O=C(C=Cc1ccccc1)OCc1ccccc1`, the call in test [1] and in [2] was inactive.
As to `CCCCC(CC)COCC1CO1` (stereo unspecified), the call in [7], in test [8], in test [9], in [10], in test [11] and in test [12] was inactive. Moreover, the compound was called inactive in test [13], in test [14], in test [15] and in test [16].
Turning to `O=C1C(N(CO)C(=O)NCO)N(CO)C(=O)N1CO` (stereo unspecified), the result in test [1] and in test [2] was inactive.
Regarding `O=C(c1ccccc1)C1CCC1`, the result in test [1] was inactive.
In the case of `CCCCCCCC[N+](C)(CCCCCCCC)CCCCCCCC`, the AC50 in test [2] was 39.3 µM (active).
For the compound `CCCCC(CC)CCC(CC(C)C)OS(=O)(=O)O` (stereo unspecified), in test [1], the result was inactive.
On the same count and under the same terms, the same measure for `NC(CO)(CO)CO`: “inactive”.
As to `OC1CCCC1`, the result in test [1] and in test [2] was inactive.
Take `C=CC(=O)NC(C)(C)CS(=O)(=O)O`: the result in [17], in test [18], in test [1] and in test [2] was inactive.
With `CCOC(=O)CC`, the outcome in test [1] and in test [2] was inactive.
For `CC=CC(F)(F)C(F)(F)C(F)(F)F`, the outcome in [19] was inactive.
For `CCO[Si](C)(OCC)OCC`, the compound was called inactive in [7], in test [8], in [9], in [10], in test [11] and in [12]. Further, the compound was classed as inactive in test [13], in test [14], in test [15] and in test [16].
`CCCCCc1ccc(Cl)cc1`: the compound was classed as inactive in test [1] and in test [2].
As to `CN1C(=O)N(C)C(O)C1O` (stereo unspecified), the compound was classed as inactive in [7], in [8], in test [9], in [10], in [11] and in test [12]. Moreover, the compound was called inactive in test [13], in test [14], in test [15] and in [16].
For the compound `O=C1CCCC1`, the outcome in test [17], in test [18], in test [1] and in test [2] was inactive.
On to `FC(F)=C(F)OC(F)(F)C(F)(F)C(F)(F)F`, for which the compound was called inactive in test [19].
With `O=C(c1ccc(O)cc1)c1ccc(O)cc1O`, the compound was classed as inactive in test [7], in [8], in test [9], in test [11], in test [12] and in [13]. Moreover, the compound was classed as inactive in test [14], in test [15] and in test [16]. In addition, the AC50 in test [10] was 15 µM (active).
As for `CC1=NN(c2cc(S(=O)(=O)O)ccc2Cl)C(=O)C1N=Nc1ccccc1` (stereo unspecified), the result in test [1] was inactive.
As for `c1ccc2c(c1)ccc1cc3c(ccc4ccccc43)cc12`, the result in test [17], in test [18] and in test [19] was inactive.
On to `O=C1CCCN1CCO`, for which the result in test [7], in test [8], in test [9], in [10], in test [11] and in test [12] was inactive. For the same compound, the result in test [13], in [14], in test [15] and in [16] was inactive.
As for `C=C[Si](OC(C)=O)(OC(C)=O)OC(C)=O`, the compound was classed as inactive in test [7], in test [8], in test [9], in [10], in test [11] and in test [12]. The compound was called inactive in test [13], in test [14], in test [15] and in test [16].
On to `CCN(CCC#N)c1ccc(N=Nc2c(Cl)cc([N+](=O)[O-])cc2Cl)cc1`, for which the outcome in test [1] and in test [2] was inactive.
As for `Cc1ccc(C(C)c2ccc(C)c(C)c2)cc1C`, the half-maximal activity concentration (AC50) in test [1] was 16 µM (active).
`CCCCCCCCCCOS(=O)(=O)O`: the outcome in test [1] was inactive. Besides, the AC50 in test [2] is 19.8 µM (active).
Turning to `CCCCC/C=C\CCC=O`, the call in test [1] was inactive. Moreover, the AC50 in [2] is 100 µM (active).
On to `CO[Si](OC)(OC)c1ccccc1`, for which the compound was classed as inactive in [7], in test [8], in [9], in [10], in test [11] and in test [12]. For the same compound, the result in test [13], in test [14], in test [15], in test [16], in test [1] and in [2] was inactive.
With `CCOC(F)(F)C(F)(F)C(F)(F)C(F)(F)F`, the outcome in test [19] was inactive.
Take `N[C@H]1C(O)O[C@H](CO)[C@H](O)[C@@H]1O` (stereo partly specified): the outcome in test [19] was inactive.
The same measure, in the same setting: for `COC(F)(F)C(F)(C(F)(F)F)C(F)(F)F` the value was “inactive”.

For the origin of these results see PubChem BioAssay (EPA / NIEHS).
